High-throughput results from PubChem BioAssay.
This excerpt belongs to a sample that is enriched for hits.
RT RNaseH block – inhibitors of HIV-1 reverse transcriptase RNase H. P04585. RT-RNase H RNA/DNA duplex cleavage, fluorescence. inhibition, % at 10 µM. actives 1.9% (n = 65,000); in the data active = inhibition above about 50%
Of the large screens only hits and unclear results are named; the others gave an inactive call.

O=C1C(Cl)=C(N2CCCCCC2)C(=O)N1c1ccccc1	RT RNaseH block 56.8
Cc1ccc(-c2nnn(CC(=O)N(c3ccccc3)C(C(=O)NC3CCCC3)c3ccco3)n2)o1 (centres undefined)	RT RNaseH block 60
CCOC(=O)CSC1=C(C#N)C(c2ccccc2)C(C(C)=O)=C(C)N1 (centres undefined)	none
CCn1c(N)c(C(=O)NCc2ccco2)sc1=S	none
COc1ccc(Cl)cc1-n1c(N)c(C(N)=O)sc1=S	RT RNaseH block 75
COc1ccc2ccccc2c1C1CC(=O)N2CN(Cc3ccco3)CSC2=C1C#N (centres undefined)	none
O=C(CN(C(=O)CNC(=O)c1ccco1)c1ccc(Cl)c(Cl)c1)NC1CCCCC1	none
CCC(C)(C)n1nnnc1C(c1cc(OC)c(OC)c(OC)c1)N1CCN(c2ccccc2)CC1 (centres undefined)	none
COc1ccc(C2C(C(C)=O)=C(C)N=c3s/c(=C\c4ccco4)c(=O)n32)c(OC)c1 (centres undefined)	none
CN1CCN(C(=O)c2ccc3c(=O)n(Cc4ccc(Cl)cc4)c(=S)[nH]c3c2)CC1	none
Cc1cnc(C(=O)Nc2ccc3c(c2)CCC3)cn1	none
COc1ccc(Cn2nnnc2C(c2ccccc2OC)N2CCC(C(N)=O)CC2)cc1 (centres undefined)	none
Cc1nc(N)sc1-c1csc(Nc2ccccc2)n1	none
CC1(C)OC(=O)C(=CNC(Cc2c[nH]c3ccccc23)C(=O)O)C(=O)O1 (centres undefined)	none
CC(C)c1ccc(C2CC(=O)N3CN(Cc4ccco4)CSC3=C2C#N)cc1 (centres undefined)	RT RNaseH block 59
COCCN1Cc2cccc(C(=O)Nc3c(C)cccc3C)c2C1=O	RT RNaseH block 58.1
COC(=O)c1ccccc1S(=O)(=O)Nc1ccc(OC)nc1	none
CCCOc1ccc(N2C(=O)C3ON(c4ccccc4)C(c4ccc(O)c(OC)c4)C3C2=O)cc1 (centres undefined)	RT RNaseH block 56
CCCc1cc(NCCN2CCOCC2)n2c(nc3ccccc32)c1C#N	none
O=C(Cn1c(=O)oc2cc(S(=O)(=O)N3CCc4ccccc43)ccc21)N1CCCCC1	none
CC1Cc2nc(SCC(=O)Nc3ccc(F)cc3F)n(C)c(=O)c2S1 (centres undefined)	none
CCc1nnc(NC(=O)CSc2nccn2-c2cc(C)cc(C)c2)s1	none
O=C(Nc1nnc(-c2ccc3c(c2)CCCC3)o1)C1COc2ccccc2O1 (centres undefined)	none
CCOc1ccc(-n2c(SCC(N)=O)nc3c(c2=O)SCC3)cc1	none
COc1cccc(OCc2nc3c4cnn(-c5ccccc5)c4ncn3n2)c1	none
COc1ccc(-c2noc(CCC(=O)N3CCN(c4cc(C)ccc4C)CC3)n2)cc1	none
CC(C)CC1C(C#N)=C(N)SC(N)=C1C#N	RT RNaseH block 51
COc1ccc(C(=O)COC(=O)CCn2nnc(-c3cccs3)n2)cc1	none
Cc1cc(C(=O)COc2ccc(-c3nnco3)cc2)c(C)n1Cc1ccccc1	none
CCCCCCn1c(O)c(C=NC2CCCCC2N)c(=O)[nH]c1=O (centres undefined)	RT RNaseH block 51
COc1cc(C2CC(=O)N3CN(Cc4ccco4)CSC3=C2C#N)ccc1OCc1ccccc1 (centres undefined)	none
COC(=O)/C=c1\sc2ncnn2c1=O	RT RNaseH block 56
COC(=O)/C=c1/s/c(=C(\C#N)C(=O)NCc2ccco2)n(-c2ccccc2)c1=O	none
CCn1c(CCNC(=O)c2cccs2)nnc1SCC(=O)c1ccc(OC)cc1	RT RNaseH block 57.4
O=C(c1ccc2c(=O)n(Cc3ccc4c(c3)OCO4)c(=S)[nH]c2c1)N1CCCCC1	RT RNaseH block 60.6
CCN1CCN(CC(=O)Nc2cccc(C)c2C)C(=O)C1=O	none
COc1ccc(C2C(C(C)=O)=C(C)N=c3s/c(=C\c4cc(C)n(C)c4C)c(=O)n32)c(OC)c1 (centres undefined)	none
C=CCNC(=O)CCCOc1cc(C)ccc1C	none
CC1(C)Cc2c(c(-c3ccccc3)[nH]c(=O)c2C#N)CS1	none
COc1ccc(N2CCn3c2nc2c3c(=O)n(CCCc3ccccc3)c(=O)n2C)c(OC)c1	none
C=CCn1c(Cc2cccs2)nnc1SCC(=O)Nc1ccc(OC)cc1	none
CCCC(=O)N1CCN(S(=O)(=O)c2cc(Cl)ccc2OC)CC1	none
CC(=O)Nc1c(C(=O)O)oc2ccccc12	RT RNaseH block 56
Cc1nc(N2CCCCC2)c2sc(=S)n(C)c2n1	none
COCCn1c(CN2CCN(c3ccccc3F)CC2)nc2c1c(=O)n(C)c(=O)n2C	none
S=C(c1ccc(-c2cc(Cl)ccc2Cl)o1)N1CCOCC1	none
COc1ccc(C(=O)CSc2nn3c(=O)c(C(C)(C)C)nnc3s2)cc1	none
CCOc1ccccc1C1C2C(=O)N(c3ccccc3)C(=O)C2ON1c1ccccc1 (centres undefined)	none
CCOc1cc(NC(=O)C2CC2)c(OCC)cc1NC(=O)c1cccnc1	none
Cc1c(NC(=O)c2cc(-c3cccs3)on2)c(=O)n(-c2ccccc2)n1C	none
O=C(O)c1ccc(CSCc2c(F)cccc2Cl)o1	none
CCOc1ccccc1-c1nc(-c2ccc(NC(=O)c3ccc(Br)o3)cc2)no1	none
COc1ccc(-n2c(C)cc(C(=O)CSc3nn4c(=O)c(C(C)(C)C)nnc4s3)c2C)cc1	RT RNaseH block 50.2
Cn1c(N)c(C#N)c2c(c1=S)CSC(C)(C)C2	none
OCCSc1c(F)c(SCCO)c(SCCO)c(F)c1SCCO	none
CC(=O)c1c(C(C)=O)c(C)n(NC(=O)c2ccncc2)c1C	none
Cc1cc(NC(=O)COc2cccc(C)c2C)no1	none
COc1ccc(CC(=O)Nc2ccc(-c3noc(COc4ccccc4C)n3)cc2)cc1	none
CC1(C)Cc2c(C#N)c(N)sc(=S)c2CS1	RT RNaseH block 62
Cc1cc(Oc2ccccc2)nc2ccc(O)cc12	none
CC(C)c1ncc(C(O)c2cccc3ccccc23)n1C (centres undefined)	none
CCOC(=O)c1cc2sccc2n1CC(=O)c1ccc2c(c1)OCCO2	none
COc1cccc(N(CC(=O)N2CCN(C)CC2)S(=O)(=O)c2ccc(C)cc2)c1	none
CCCCN=CC1=C(O)C(C(=O)OC)C(C)(C)CC1=O (centres undefined)	none
CCC(C)(C)NC(=O)C(OC(=O)c1cc2sccc2n1C)c1ccc(OC)cc1 (centres undefined)	none
CCCCn1c(SCC(=O)Nc2cc(C)on2)nc2ccccc2c1=O	none
COC(=O)c1c(NC(=O)CSc2n[nH]c(N)n2)sc(C)c1C	none
CCN1C(=O)C(C)S/C1=N\S(=O)(=O)c1ccc(Cl)s1 (centres undefined)	none
O=C(O)c1cccc(N2CCCC2=O)c1	none
Cc1nc(Nc2cccc(C(F)(F)F)c2)nc2c1C(=O)CC(C)C2 (centres undefined)	RT RNaseH block 51
Cc1cc2c(=O)n(CC(=O)NCC(=O)N3CCN(Cc4ccccc4)CC3)cnc2s1	none
Cc1cccc(Nc2ncc3c(n2)CC(C)CC3=O)c1 (centres undefined)	none
O=C1C2CCCN2C(c2ccc(Cl)cc2)N1c1nccs1 (centres undefined)	none
